Experimental data taken from the supplement of paper PMC10849652.
The full data set covers some 8,800 targets. This sample favours those with a hit. About 0.5% of all pairs of compound and target were hits.

Tests used:
Assay in all cases: log2 fold change, soluble protein after heating vs DMSO (PISA); higher = thermal stabilisation; K562 lysate, 10 uM; active = over 0.2 and 3.5 SD of the protein, either way, in both replicates (recomputed)
[1] = compound: C#Cc1cccc(Nc2ncnc3cc(OCCOC)c(OCCOC)cc23)c1 [erlotinib]
Method in brief: (§1)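 K562 pellets were dounce-homogenised in PBS pH 7.4 containing 1 mM MgCl2, and the crude extract, at 1 mg/mL protein, was exposed to 10 μM compound for 30 min. Aliquots were heated for 3 min across 48°C-58°C, pooled, brought to 0.5% NP-40 at 4°C and spun at 21,000xg for 90 min, with the supernatant taken as soluble protein. TMTpro 16plex LC-MS/MS with equalised channel sums quantified that protein. Values are log-two fold changes in thermal stability relative to solvent controls, taken from duplicates.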

[2] = compound: C/C(=N\NC(=O)C1=CC(=CC=C1)S(=O)(=O)N2CCOCC2)/C3=C(C=CC(=C3)Cl)O
Method in brief: as §1

[3] = compound: C1=CC(=CC=C1C2=NC3=C(N2)C=C(C=C3)C(=O)N)OC4=CC=C(C=C4)Cl
Method in brief: as §1

[4] = compound: C1=CC2=C(C=CC(=C2)/C=C\3/C(=O)NC(=NCC4=CC=CS4)S3)N=C1
Method in brief: as §1

[5] = compound: C1=CC2=NC=CN=C2C=C1/C=C/3\C(=O)NC(=O)S3
Method in brief: as §1

[6] = compound: C1=CC=C(C=C1)C2=NC(=C(N2)C3=CC=NC=C3)C4=CC(=C(C=C4)Cl)O
Method in brief: as §1

[7] = compound: C1=CC=C2C(=C1)C3=NNC4=CC=CC(=C43)C2=O
Method in brief: as §1

[8] = compound: C1CCN(C1)C(=O)NC2=CC=CC(=C2)NC3=NC=C(C(=N3)NCCC4=CN=CN4)Br
Method in brief: as §1

[9] = compound: C1CN(CCC1(CC2=CC=C(C=C2)Cl)N)C3=NC=NC4=C3C=CN4
Method in brief: as §1

[10] = compound: C1COCCN1CCN2C3=CC=CC=C3N=C2NC(=O)C4=CC(=CC=C4)[N+](=O)[O-] [IRAK-1-4 Inhibitor I]
Method in brief: as §1

[11] = compound: C=CC(=O)N1CCC[C@@H](n2nc(-c3ccc(Oc4ccccc4)cc3)c3c(N)ncnc32)C1 [ibrutinib]
Method in brief: as §1

[12] = compound: CC(=O)c1cnc2ccc(-c3cc(Cl)c(O)c(Cl)c3)nc2c1N[C@H]1CC[C@H](CN(C)C)CC1
Method in brief: as §1

[13] = compound: CC(C)(C)Cn1c(N)nc2ccc(-c3[nH]c(C(C)(C)C)nc3-c3ccc(F)cc3)nc21 [ralimetinib]
Method in brief: as §1

[14] = compound: CC(C)(O)CC(=O)NCCn1ccc2ncnc(Nc3ccc(Oc4cccc(C(F)(F)F)c4)c(Cl)c3)c21
Method in brief: as §1

[15] = compound: CC(C)C1=C2N=C(C=C(N2N=C1)NCC3=CC=CC=C3)NCCCCCCN
Method in brief: as §1

[16] = compound: CC1=C(C(CC(=O)N1)C2=CC=C(C=C2)C(F)(F)F)C(=O)NC3=C(C=C4C(=C3)C=NN4)F
Method in brief: as §1

[17] = compound: CC1=C(C2=C(C=C1)C(=O)C3=CC=CC=C3N2CCCN)C
Method in brief: as §1

[18] = compound: CC1=C(C=C(C=C1)NC(=O)C2=CC(=CC=C2)C(C)(C)C#N)NC3=CC4=C(C=C3)N=CN(C4=O)C
Method in brief: as §1

[19] = compound: CC1=C(C=C(C=C1)NC(=O)C2=CC(=CC=C2)N(C)C)NC(=O)C3=CC=C(C=C3)O
Method in brief: as §1

[20] = compound: CC1=CC=C(C=C1)SC2=C3C=C(SC3=CN=C2)C(=O)N
Method in brief: as §1

Measured: log2 fold change

IRAK1 (UniProt P51617)
UniProt P51617, sequence (P51617 whole entry, looked up): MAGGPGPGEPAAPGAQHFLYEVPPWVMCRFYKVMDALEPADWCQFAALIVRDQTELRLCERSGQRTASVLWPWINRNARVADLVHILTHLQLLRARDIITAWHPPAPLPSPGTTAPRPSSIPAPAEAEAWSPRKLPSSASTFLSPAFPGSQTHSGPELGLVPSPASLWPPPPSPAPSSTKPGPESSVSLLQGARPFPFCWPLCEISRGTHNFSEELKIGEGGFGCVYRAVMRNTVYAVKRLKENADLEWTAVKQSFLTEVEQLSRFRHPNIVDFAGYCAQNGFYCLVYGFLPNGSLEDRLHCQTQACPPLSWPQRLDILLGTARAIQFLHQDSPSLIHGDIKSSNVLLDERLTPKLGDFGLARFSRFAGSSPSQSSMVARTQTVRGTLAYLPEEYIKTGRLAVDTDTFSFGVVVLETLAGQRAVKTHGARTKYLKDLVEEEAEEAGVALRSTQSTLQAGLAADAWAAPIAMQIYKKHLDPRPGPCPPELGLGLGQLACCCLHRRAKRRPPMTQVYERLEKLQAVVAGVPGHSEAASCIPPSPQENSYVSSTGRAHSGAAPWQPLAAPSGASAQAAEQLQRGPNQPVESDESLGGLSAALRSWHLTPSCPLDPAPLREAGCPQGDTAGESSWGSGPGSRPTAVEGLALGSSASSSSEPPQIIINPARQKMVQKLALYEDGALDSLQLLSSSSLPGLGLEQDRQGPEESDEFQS
inactive: [1] 0.038 | [2] -0.054 | [3] -0.108 | [4] -0.015 | [5] 0.028 | [6] 0.039 | [7] 0.117 | [8] 0.023 | [9] -0.096 | [10] 0.023 | [11] 0.032 | [12] 0.195 | [13] -0.024 | [14] -0.031 | [15] -0.018 | [16] -0.013 | [17] -0.028 | [18] -0.086 | [19] 0.062 | [20] 0

HAUS7 isoform 2 (UniProt Q99871)
UniProt Q99871, sequence (Q99871 whole entry, looked up): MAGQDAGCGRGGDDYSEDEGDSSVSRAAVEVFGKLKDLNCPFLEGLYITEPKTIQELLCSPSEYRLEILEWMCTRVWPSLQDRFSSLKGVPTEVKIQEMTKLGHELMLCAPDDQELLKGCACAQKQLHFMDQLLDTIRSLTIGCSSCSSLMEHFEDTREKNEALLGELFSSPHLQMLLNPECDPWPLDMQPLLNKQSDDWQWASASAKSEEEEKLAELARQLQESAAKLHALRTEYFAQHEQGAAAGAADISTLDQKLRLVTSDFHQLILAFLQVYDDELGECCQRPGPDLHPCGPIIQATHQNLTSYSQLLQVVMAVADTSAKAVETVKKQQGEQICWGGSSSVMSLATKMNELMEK
inactive: [1] 0.104 | [2] 0.106 | [3] 0.028 | [4] -0.005 | [5] 0 | [6] 0.048 | [7] -0.006 | [8] -0.011 | [9] 0.164 | [10] -0.028 | [11] 0.082 | [12] 0.105 | [13] -0.002 | [14] -0.031 | [15] 0.05 | [16] -0.003 | [17] 0.028 | [18] -0.031 | [19] 0.021 | [20] -0.054

HSPA8 (UniProt E9PK54)
inactive: [1] 0.045 | [2] -0.222 | [3] -0.045 | [4] -0.099 | [5] 0.014 | [6] -0.044 | [7] 0 | [8] -0.043 | [9] -0.008 | [10] -0.141 | [11] 0.065 | [12] -0.086 | [13] -0.013 | [14] -0.132 | [15] 0.004 | [16] -0.019 | [17] 0.008 | [18] -0.076 | [19] -0.019 | [20] 0.014

GSTP1 (UniProt P09211)
UniProt P09211, sequence (P09211 whole entry, looked up): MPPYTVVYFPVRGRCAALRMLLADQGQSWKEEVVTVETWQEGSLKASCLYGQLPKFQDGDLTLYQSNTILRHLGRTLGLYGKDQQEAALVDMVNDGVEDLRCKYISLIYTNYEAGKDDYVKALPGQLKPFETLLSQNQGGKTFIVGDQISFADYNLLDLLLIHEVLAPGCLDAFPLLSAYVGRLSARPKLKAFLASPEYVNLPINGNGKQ
inactive: [1] -0.008 | [2] 0.035 | [3] -0.024 | [4] 0.036 | [5] 0.08 | [6] -0.002 | [7] 0.007 | [8] -0.022 | [9] -0.022 | [10] 0 | [11] -0.012 | [12] 0.042 | [13] 0.011 | [14] -0.003 | [15] 0.021 | [16] -0.011 | [17] 0.036 | [18] -0.025 | [19] 0.003 | [20] -0.003

GLYR1 (UniProt Q49A26)
active: [17] -0.339
inactive: [1] 0.025 | [2] 0.061 | [3] -0.018 | [4] 0.021 | [5] 0.041 | [6] 0.029 | [7] -0.01 | [8] 0.11 | [9] 0.035 | [10] 0.006 | [11] 0.113 | [12] 0.017 | [13] 0.038 | [14] -0.15 | [15] 0.033 | [16] 0.07 | [18] 0.126 | [19] 0.106 | [20] 0.032

INTS1 (UniProt Q8N201)
UniProt Q8N201, sequence (Q8N201 whole entry, looked up): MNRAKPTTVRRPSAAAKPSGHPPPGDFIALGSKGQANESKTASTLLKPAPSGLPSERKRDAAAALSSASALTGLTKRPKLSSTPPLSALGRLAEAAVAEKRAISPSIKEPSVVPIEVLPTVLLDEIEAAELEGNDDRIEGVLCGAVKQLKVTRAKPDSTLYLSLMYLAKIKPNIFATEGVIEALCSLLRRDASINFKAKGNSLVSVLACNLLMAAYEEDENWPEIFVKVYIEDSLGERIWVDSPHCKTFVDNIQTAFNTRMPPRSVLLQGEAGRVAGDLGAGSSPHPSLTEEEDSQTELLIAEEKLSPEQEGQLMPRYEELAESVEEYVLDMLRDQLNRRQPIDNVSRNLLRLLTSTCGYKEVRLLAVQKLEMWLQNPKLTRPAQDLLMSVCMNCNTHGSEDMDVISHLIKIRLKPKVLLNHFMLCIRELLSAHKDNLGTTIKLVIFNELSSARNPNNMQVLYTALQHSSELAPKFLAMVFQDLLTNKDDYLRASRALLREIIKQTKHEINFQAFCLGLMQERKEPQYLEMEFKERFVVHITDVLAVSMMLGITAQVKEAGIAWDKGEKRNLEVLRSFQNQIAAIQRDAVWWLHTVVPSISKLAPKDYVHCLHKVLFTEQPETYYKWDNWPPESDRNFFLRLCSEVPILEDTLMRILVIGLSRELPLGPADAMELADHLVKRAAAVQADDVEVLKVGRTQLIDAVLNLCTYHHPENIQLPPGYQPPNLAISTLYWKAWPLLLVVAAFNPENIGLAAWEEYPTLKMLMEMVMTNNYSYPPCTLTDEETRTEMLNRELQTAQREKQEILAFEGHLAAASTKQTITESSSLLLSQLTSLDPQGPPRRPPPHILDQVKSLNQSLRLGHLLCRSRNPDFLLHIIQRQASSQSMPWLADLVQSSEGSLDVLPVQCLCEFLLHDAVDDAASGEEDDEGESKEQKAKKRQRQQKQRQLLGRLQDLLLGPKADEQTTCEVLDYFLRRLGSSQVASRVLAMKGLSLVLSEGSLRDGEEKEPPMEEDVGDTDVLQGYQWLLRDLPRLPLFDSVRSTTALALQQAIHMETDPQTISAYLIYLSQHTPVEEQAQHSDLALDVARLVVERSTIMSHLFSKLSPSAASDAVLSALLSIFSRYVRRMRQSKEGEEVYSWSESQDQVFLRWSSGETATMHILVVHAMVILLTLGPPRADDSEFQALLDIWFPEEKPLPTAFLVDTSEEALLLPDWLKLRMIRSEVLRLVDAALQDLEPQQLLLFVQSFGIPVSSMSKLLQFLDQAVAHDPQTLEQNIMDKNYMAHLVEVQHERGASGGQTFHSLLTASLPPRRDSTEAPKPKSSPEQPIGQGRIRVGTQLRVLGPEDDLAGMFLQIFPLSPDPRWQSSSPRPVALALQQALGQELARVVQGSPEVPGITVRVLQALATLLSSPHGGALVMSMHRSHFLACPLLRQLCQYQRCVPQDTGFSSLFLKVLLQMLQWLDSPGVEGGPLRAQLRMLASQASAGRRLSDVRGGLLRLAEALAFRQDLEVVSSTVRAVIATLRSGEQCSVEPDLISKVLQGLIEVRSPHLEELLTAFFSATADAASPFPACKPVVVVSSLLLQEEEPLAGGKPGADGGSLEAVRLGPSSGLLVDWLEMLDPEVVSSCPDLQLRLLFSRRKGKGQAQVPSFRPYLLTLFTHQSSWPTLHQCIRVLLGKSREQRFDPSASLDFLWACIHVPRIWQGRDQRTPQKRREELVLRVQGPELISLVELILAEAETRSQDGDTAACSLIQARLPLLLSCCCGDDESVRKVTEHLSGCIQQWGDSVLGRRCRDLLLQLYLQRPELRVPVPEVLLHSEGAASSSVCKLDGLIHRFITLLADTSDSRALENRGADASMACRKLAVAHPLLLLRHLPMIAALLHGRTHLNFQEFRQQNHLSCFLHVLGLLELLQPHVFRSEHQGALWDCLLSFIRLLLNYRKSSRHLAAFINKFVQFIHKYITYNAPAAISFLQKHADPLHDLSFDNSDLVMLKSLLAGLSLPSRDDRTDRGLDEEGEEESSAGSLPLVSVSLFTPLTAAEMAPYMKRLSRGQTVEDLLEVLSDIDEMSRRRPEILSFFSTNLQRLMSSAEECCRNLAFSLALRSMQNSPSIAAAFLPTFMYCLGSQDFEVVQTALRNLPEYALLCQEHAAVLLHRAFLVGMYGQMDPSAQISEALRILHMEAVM
inactive: [1] 0.016 | [2] 0.063 | [3] 0.013 | [4] -0.071 | [5] -0.017 | [6] 0.027 | [7] -0.097 | [8] -0.01 | [9] 0.025 | [10] 0.016 | [11] -0.103 | [12] 0.177 | [13] 0.053 | [14] -0.007 | [15] -0.052 | [16] -0.052 | [17] 0.038 | [18] -0.032 | [19] 0.035 | [20] 0.026

GRB10 (UniProt Q13322)
UniProt Q13322, sequence (Q13322 whole entry, looked up): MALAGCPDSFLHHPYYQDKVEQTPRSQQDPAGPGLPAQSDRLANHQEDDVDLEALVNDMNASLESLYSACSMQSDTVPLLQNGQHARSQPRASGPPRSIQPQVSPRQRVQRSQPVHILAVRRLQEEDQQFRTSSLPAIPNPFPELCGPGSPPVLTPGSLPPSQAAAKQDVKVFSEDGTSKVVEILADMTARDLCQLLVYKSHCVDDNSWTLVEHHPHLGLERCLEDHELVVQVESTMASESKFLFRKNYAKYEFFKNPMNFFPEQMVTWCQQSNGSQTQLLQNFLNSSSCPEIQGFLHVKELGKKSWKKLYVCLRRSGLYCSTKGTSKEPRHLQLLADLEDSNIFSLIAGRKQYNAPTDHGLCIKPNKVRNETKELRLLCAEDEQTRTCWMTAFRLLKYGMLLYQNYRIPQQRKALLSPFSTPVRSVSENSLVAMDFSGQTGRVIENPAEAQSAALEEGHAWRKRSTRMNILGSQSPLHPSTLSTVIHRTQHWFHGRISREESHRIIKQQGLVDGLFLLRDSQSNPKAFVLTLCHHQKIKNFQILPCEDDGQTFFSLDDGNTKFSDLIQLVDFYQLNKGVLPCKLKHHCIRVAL
inactive: [1] 0.027 | [2] -0.004 | [3] -0.06 | [4] 0.013 | [5] -0.03 | [6] 0.016 | [7] 0.019 | [8] 0.073 | [9] 0.054 | [10] -0.039 | [11] 0.015 | [12] -0.039 | [13] -0.006 | [14] -0.032 | [15] 0.014 | [16] 0.04 | [17] -0.015 | [18] -0.032 | [19] -0.006 | [20] 0.066

GRK2 (UniProt P25098)
UniProt P25098, sequence (P25098 whole entry, looked up): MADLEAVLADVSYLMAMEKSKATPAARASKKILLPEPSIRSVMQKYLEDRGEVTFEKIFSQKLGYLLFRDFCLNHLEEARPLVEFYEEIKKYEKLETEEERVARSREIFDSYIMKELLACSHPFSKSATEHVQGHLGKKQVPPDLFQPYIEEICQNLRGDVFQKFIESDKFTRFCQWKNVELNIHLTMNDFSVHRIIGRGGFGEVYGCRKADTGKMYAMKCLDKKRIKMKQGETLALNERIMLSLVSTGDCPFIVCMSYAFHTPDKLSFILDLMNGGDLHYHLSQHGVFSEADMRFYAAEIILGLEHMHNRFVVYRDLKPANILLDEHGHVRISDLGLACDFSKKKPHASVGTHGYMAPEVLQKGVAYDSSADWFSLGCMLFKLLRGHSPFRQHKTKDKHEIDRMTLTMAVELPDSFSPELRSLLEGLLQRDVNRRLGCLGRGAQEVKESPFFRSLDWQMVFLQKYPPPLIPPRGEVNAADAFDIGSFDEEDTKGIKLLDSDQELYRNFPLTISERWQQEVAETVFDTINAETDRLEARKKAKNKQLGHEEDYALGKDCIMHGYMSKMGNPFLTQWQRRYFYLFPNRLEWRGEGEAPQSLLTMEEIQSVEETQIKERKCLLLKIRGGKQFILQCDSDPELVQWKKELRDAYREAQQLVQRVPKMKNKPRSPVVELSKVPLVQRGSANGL
active: [9] 0.536
inactive: [1] 0.023 | [2] 0.028 | [3] 0.015 | [4] 0.115 | [5] -0.005 | [6] -0.025 | [7] -0.098 | [8] -0.026 | [10] -0.002 | [11] 0.002 | [12] 0.011 | [13] 0.006 | [14] 0.036 | [15] 0 | [16] 0.151 | [17] 0.014 | [18] -0.048 | [19] 0.007 | [20] -0.031
